Measured values taken from PubChem BioAssay.
The source made the active and inactive calls.

Legend:
[1] = small molecules captured by biotinylated probe aFSTL3 – biochemical, small-molecule microarray, fluorescence 635/667, stem cell growth factor project, primary screen (AID 1064); conditions: higher = more signal;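 further: measures binding of the biotinylated anti-FSTL3 antibody to printed compounds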
[2] = binders from COS7 lysate, DM2A8 probe, primary screen, torsin A project, cell lysate, small-molecule microarray, fluorescence 635/667 (AID 1065); conditions: higher = more signal, COS7 lysate expressing mutant human TOR1A
[3] = small molecules captured by biotinylated probe aFGF2 – biochemical, small-molecule microarray, fluorescence 635/667, stem cell growth factor project, primary screen (AID 1067); conditions: higher = more signal;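 further: measures binding of biotinylated aFGF2 protein to printed compounds on slides; z-score merges feature fluorescence and signal-to-noise across triplicate slides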
[4] = small molecules captured by biotinylated probe aFGF10 – biochemical, small-molecule microarray, fluorescence 635/667, stem cell growth factor project, primary screen (AID 1071); conditions: higher = more signal;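 further: score merges 667 nm spot intensity and signal to noise from triplicate slides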
[5] = molecular target: Neurogenic locus notch homolog protein 2 (Homo sapiens) (UniProt Q04721); assay: small molecules binding Notch2 protein – biochemical, small-molecule microarray, 635 nm fluorescence, stem cell growth factors, primary screen (AID 1073); conditions: higher = more signal
Neurogenic locus notch homolog protein 2 (Homo sapiens), sequence (Q04721 whole entry, looked up, canonical isoform): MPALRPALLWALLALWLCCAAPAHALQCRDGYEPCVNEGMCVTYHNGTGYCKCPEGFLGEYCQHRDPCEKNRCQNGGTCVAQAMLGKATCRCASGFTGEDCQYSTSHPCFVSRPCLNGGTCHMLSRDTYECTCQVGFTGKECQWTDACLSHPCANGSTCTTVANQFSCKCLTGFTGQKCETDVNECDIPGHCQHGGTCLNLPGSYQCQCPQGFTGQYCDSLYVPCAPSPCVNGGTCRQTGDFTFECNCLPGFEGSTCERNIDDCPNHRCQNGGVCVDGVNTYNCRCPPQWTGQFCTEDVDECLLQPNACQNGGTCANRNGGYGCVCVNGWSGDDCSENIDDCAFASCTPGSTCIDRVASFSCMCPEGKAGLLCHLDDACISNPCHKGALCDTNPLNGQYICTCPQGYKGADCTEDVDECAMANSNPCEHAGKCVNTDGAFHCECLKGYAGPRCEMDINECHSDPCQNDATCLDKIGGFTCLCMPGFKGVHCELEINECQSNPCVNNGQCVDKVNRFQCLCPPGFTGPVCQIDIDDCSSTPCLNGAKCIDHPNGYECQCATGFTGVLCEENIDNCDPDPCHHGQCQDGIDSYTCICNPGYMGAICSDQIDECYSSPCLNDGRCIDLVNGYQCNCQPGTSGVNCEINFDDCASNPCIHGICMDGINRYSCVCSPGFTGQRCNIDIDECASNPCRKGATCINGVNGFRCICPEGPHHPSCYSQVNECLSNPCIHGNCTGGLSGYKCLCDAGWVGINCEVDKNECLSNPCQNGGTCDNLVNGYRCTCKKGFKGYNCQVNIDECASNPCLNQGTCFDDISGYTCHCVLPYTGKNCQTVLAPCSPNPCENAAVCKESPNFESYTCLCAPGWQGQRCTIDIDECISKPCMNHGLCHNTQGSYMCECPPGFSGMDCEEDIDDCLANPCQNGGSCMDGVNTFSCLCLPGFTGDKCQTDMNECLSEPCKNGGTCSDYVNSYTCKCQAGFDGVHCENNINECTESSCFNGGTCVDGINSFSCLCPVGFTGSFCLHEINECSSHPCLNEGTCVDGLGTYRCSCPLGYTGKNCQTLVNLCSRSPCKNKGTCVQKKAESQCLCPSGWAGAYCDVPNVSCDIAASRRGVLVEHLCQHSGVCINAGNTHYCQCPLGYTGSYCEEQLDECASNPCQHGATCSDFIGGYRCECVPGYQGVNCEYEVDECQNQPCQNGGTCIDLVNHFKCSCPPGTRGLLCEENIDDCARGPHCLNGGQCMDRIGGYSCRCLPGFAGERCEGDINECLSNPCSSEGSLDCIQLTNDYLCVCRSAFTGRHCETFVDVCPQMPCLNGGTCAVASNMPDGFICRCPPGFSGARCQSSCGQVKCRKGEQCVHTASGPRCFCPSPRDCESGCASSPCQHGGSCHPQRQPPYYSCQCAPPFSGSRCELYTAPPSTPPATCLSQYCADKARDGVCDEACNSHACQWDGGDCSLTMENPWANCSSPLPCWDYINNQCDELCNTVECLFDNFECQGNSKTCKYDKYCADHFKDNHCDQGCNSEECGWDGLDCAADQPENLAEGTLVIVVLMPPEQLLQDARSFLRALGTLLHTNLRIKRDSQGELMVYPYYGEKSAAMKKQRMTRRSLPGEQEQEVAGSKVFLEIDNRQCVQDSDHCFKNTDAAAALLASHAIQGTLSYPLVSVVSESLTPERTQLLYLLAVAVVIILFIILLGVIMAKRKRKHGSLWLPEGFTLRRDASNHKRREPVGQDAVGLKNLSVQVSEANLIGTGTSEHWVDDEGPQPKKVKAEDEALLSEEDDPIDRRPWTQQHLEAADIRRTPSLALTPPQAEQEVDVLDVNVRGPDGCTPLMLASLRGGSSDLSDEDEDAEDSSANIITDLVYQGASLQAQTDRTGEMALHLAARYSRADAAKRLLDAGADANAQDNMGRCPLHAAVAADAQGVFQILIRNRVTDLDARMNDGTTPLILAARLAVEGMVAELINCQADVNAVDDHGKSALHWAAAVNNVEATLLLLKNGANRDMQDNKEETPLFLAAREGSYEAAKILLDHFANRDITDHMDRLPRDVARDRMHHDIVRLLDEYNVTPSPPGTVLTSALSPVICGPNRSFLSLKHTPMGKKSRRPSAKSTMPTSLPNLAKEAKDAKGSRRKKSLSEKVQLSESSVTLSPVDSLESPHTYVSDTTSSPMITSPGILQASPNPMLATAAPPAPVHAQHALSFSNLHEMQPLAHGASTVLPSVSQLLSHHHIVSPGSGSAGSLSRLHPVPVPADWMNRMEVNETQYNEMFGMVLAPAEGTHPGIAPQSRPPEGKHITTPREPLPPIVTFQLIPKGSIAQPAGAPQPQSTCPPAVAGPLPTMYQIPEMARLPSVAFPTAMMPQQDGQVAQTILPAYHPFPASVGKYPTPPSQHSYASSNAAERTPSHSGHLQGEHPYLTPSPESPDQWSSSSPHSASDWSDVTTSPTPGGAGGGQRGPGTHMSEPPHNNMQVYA

[6] = molecular target: Pro-neuregulin-1, membrane-bound isoform (Homo sapiens) (UniProt Q02297); assay: small molecules binding neuregulin-1 protein – biochemical, small-molecule microarray, fluorescence 635/667, psychiatric disease protein project, primary screen (AID 1075); conditions: NRG1 binding, 635 nm fluorescence, higher = more signal;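 further: score combines 667 nm spot fluorescence with signal to noise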
Pro-neuregulin-1, membrane-bound isoform (Homo sapiens), sequence (Q02297 whole entry, looked up, the tested form may be a part, canonical isoform): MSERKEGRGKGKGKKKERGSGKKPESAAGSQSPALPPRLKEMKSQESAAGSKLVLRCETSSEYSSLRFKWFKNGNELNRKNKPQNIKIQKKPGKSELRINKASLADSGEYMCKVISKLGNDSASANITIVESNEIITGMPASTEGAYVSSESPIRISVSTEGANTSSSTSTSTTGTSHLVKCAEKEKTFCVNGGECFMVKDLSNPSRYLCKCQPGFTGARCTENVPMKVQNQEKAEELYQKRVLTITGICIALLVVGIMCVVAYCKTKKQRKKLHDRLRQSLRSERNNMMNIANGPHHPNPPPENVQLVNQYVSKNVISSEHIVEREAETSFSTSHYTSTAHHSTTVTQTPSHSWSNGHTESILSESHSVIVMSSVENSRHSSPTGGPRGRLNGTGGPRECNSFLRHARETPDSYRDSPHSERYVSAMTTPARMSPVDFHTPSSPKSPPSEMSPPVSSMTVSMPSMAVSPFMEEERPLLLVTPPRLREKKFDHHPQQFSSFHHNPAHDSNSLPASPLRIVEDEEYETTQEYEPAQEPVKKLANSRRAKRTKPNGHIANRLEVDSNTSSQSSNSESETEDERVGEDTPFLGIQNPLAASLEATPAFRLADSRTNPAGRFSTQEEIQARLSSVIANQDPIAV

[7] = system: Neuregulin-1 EGF-like domain; assay: small molecules binding NRG1 EGF domain – biochemical, small-molecule microarray, 635 nm fluorescence, primary screen (AID 1081); conditions: higher = more signal;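 further: binding of the protein to compounds printed on small-molecule microarray slides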
[8] = FRG1 expression reporter modulators in myotubes – cell-based, C2C12 myotubes, firefly/Renilla luciferase, luminescence, FRG1 inhibition for FSHD, primary screen (AID 1084); conditions: FRG1 promoter luciferase, higher = more signal, called active from +8 up or from −8 down
[9] = small molecules captured by biotinylated probe aFST – biochemical, small-molecule microarray, fluorescence 635/667, stem cell growth factor project, primary screen (AID 1086); conditions: higher = more signal;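 further: score merges 667 nm fluorescence with signal-to-noise of each printed compound spot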
[10] = binders of probe aHhip on microarray, primary screen, stem cell growth factor project, biochemical, small-molecule microarray, fluorescence 635/667 (AID 1087); conditions: higher = more signal;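 further: score merges spot fluorescence at 667nm with spot signal to noise ratio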
[11] = system: PRMT1 (protein arginine N-methyltransferase 1); assay: small molecules binding arginine methyltransferase PRMT1 – biochemical, small-molecule microarray, 635 nm fluorescence, primary screen (AID 1088); conditions: higher = more signal;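 further: binding of Prmt1 protein to compounds spotted on small-molecule microarray slides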
[12] = growth effects on S. cerevisiae YJM789 – YJM789 clinical isolate, OD600, 24 h, basal, primary screen (AID 1089); conditions: higher = more signal, called active from +8 up or from −8 down;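 further: growth of clinical yeast isolate S. cerevisiae YJM 789 seeded 1000 cells per well; test concentration not given here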
[13] = S. pombe growth modifiers, basal conditions – strain 972, OD600, 24 h, no modulator, primary screen (AID 1090);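 further: basal condition with compound alone and no growth modifier present; test concentration not given here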; conditions: S. pombe 972 growth, higher = more signal, called active from +8 up or from −8 down
[14] = budding yeast growth modifiers under rapamycin – strain BY4716, OD600, 96 h, primary screen (AID 1091); further: test concentration not given here; conditions: S. cerevisiae BY4716 + rapamycin, higher = more signal, called active from +8 up or from −8 down
[15] = molecular target: Torsin-1A-interacting protein 2 (Homo sapiens) (UniProt Q8NFQ8); assay: small molecules binding lysate-expressed LULL1 – cell lysate, human LULL1 lysate, 635/667 nm fluorescence, primary screen (AID 1092); conditions: small-molecule microarray, hLULL1 lysate binding, 635 nm fluorescence; higher = more signal;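 further: probe is lysate of COS7 cells overexpressing human LULL1; score merges per-feature 667 nm fluorescence with signal-to-noise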
Torsin-1A-interacting protein 2 (Homo sapiens), sequence (Q8NFQ8 whole entry, looked up): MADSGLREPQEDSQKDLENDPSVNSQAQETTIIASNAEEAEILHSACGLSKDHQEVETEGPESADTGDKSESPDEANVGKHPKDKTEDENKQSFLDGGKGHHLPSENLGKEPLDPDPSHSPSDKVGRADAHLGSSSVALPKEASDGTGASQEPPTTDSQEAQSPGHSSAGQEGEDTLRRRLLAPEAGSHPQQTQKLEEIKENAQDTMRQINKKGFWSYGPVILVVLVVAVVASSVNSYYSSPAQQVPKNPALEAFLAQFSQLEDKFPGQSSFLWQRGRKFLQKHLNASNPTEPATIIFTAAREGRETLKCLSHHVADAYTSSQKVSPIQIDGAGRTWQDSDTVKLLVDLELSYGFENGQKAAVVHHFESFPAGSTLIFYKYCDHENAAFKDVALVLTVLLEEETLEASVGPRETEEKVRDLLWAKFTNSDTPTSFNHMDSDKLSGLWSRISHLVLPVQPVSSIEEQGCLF

[16] = optical density change of DRC41 E. coli – strain DRC41, OD650, 24 h, E. coli filamentation project, primary screen (AID 1093);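 further: MC1000 strain lacking acrAB efflux and sulA so SOS filamentation is blocked; test concentration not given here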; conditions: E. coli DRC41 growth, higher = more signal, called active from +8 up or from −8 down
[17] = probe aLefty2 binding to arrayed compounds – biochemical, biotinylated probe, 635/667 nm fluorescence, primary screen (AID 1094); conditions: small-molecule microarray, higher = more signal;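 further: score merges spot fluorescence near 667 nm with spot signal-to-noise ratio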
[18] = system: Noggin (protein binding on small-molecule microarray); assay: small molecules binding Noggin protein – biochemical, 635/667 nm fluorescence, primary screen (AID 1095); conditions: 635 nm fluorescence, higher = more signal;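 further: score merges 667 nm feature fluorescence with signal to noise over triplicate slides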
[19] = molecular target: Neurogenic locus notch homolog protein 3 (Homo sapiens) (UniProt Q9UM47); assay: small molecules binding NOTCH3 protein – biochemical, 635/667 nm fluorescence, primary screen (AID 1096); conditions: small-molecule microarray, 635 nm fluorescence, higher = more signal
[20] = probe aEGFR binding to arrayed compounds – biochemical, biotinylated probe, 635/667 nm fluorescence, primary screen (AID 1097); conditions: small-molecule microarray, higher = more signal;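 further: probe is a biotinylated anti-EGFR antibody binding compounds printed on slides; score combines fluorescence near 667 nm and signal to noise of each spot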

COc1ccc([Si](C)(C)[C@@H]2[C@@H](CC(=O)N3CCC[C@H]3CO)O[C@]3(C(=O)N(Cc4ccc(I)cc4)c4ccccc43)[C@H]2C)cc1
composite z-score [1]: 0.035
composite z-score [2]: 0.356
composite z-score [3]: -0.142
composite z-score [4]: 0.254
composite z-score [5]: 0.806
composite z-score [6]: 0.805
composite z-score [7]: 1.22
z-score [8]: -1.71 (inactive)
composite z-score [9]: 0.357
composite z-score [10]: 0.281
composite z-score [11]: 1.56
z-score [12]: -1.41 (inactive)
z-score [13]: -0.398 (inactive)
z-score [14]: -0.309 (inactive)
composite z-score [15]: 1.53
z-score [16]: 2.22 (inactive)
composite z-score [17]: 0.0662
composite z-score [18]: 0.982
composite z-score [19]: 1.13
composite z-score [20]: 0.0152

C=C(/C(=C/C[C@H](OC(=O)c1ccncc1)c1cccc(OCCO)c1)c1cc(C(=O)OC)ccc1OC)C(C)C
composite z-score [1]: -0.0743
composite z-score [2]: 1.66
composite z-score [3]: -0.113
composite z-score [4]: 0.382
composite z-score [5]: 0.191
composite z-score [6]: -0.389
composite z-score [7]: 0.73
z-score [8]: -1.23 (inactive)
composite z-score [9]: -0.179
composite z-score [10]: -0.0631
composite z-score [11]: 1.26
z-score [12]: 0.195 (inactive)
z-score [13]: -0.382 (inactive)
z-score [14]: 0.947 (inactive)
composite z-score [15]: 1.23
z-score [16]: 1.22 (inactive)
composite z-score [17]: -0.192
composite z-score [18]: 0.126
composite z-score [19]: 0.436
composite z-score [20]: -0.112

CCCCCN1CC=CC23O[C@@H]4/C=C\CCC(C)OC(=O)C4[C@H]2C(=O)N(CCO)[C@@H]3C1=O (stereo not given in full)
composite z-score [1]: 0.767
composite z-score [2]: 2.14
composite z-score [3]: -0.216
composite z-score [4]: -0.807
composite z-score [5]: -0.762
composite z-score [6]: 0.77
composite z-score [7]: 1.13
z-score [8]: 0.569 (inactive)
composite z-score [9]: -0.639
composite z-score [10]: -0.16
composite z-score [11]: -0.754
z-score [12]: -0.139 (inactive)
z-score [13]: -1.24 (inactive)
z-score [14]: -0.0531 (inactive)
composite z-score [15]: 1.45
z-score [16]: 2.35 (inactive)
composite z-score [17]: -0.139
composite z-score [18]: -1.36
composite z-score [19]: -0.728
composite z-score [20]: -0.317

C=C(COC)C(=O)CC[C@H](OC(=O)c1ccccc1-c1ccccc1C(=O)O)c1ccccc1OCCO
composite z-score [1]: 0.181
composite z-score [2]: 0.607
composite z-score [3]: -0.129
composite z-score [4]: 0.247
composite z-score [5]: -0.453
composite z-score [6]: 0.867
composite z-score [7]: 0.761
z-score [8]: -0.621 (inactive)
composite z-score [9]: -0.0824
composite z-score [10]: -0.16
composite z-score [11]: 1.56
z-score [12]: -0.0355 (inactive)
z-score [13]: -1.37 (inactive)
z-score [14]: -1.08 (inactive)
composite z-score [15]: 1.13
z-score [16]: 1.4 (inactive)
composite z-score [17]: -0.235
composite z-score [18]: 0.877
composite z-score [19]: 0.385
composite z-score [20]: -0.155

C[N+](C)(C)CCCCNC(=O)[C@@H]1C[C@@H]2C(=O)NCC(=O)N2[C@@H]1c1cccc(OCCO)c1
composite z-score [1]: -0.501
composite z-score [2]: 2.04
composite z-score [3]: -0.085
composite z-score [4]: 1.05
composite z-score [5]: -0.544
composite z-score [6]: 1.22
composite z-score [7]: 1.34
z-score [8]: -0.53 (inactive)
composite z-score [9]: 0.432
composite z-score [10]: 0.167
composite z-score [11]: 1.39
z-score [12]: 2.16 (inactive)
z-score [13]: -0.823 (inactive)
z-score [14]: -1.89 (inactive)
composite z-score [15]: 2.47
z-score [16]: 1.73 (inactive)
composite z-score [17]: -0.0607
composite z-score [18]: 1.88
composite z-score [19]: 1.14
composite z-score [20]: 0.0526

O=C(O)[C@H]1C[C@H]2C(=O)N[C@@H](Cc3ccccc3)C(=O)N2[C@H]1c1ccc(O)cc1
composite z-score [1]: 1.01
composite z-score [2]: 0.419
composite z-score [3]: -0.0943
composite z-score [4]: -0.769
composite z-score [5]: -1.42
composite z-score [6]: 0.511
composite z-score [7]: 1.24
z-score [8]: 1.02 (inactive)
composite z-score [9]: 0.16
composite z-score [10]: -0.136
composite z-score [11]: 1.32
z-score [12]: -0.261 (inactive)
z-score [13]: -0.784 (inactive)
z-score [14]: -0.322 (inactive)
composite z-score [15]: 2.54
z-score [16]: 0.906 (inactive)
composite z-score [17]: -0.0572
composite z-score [18]: 0.108
composite z-score [19]: 0.321
composite z-score [20]: 0.064

C[N+](C)(C)CCCC[C@@H]1NC(=O)[C@H]2C[C@@H](C(=O)NCCCCCN)[C@@H](c3cccc(OCCO)c3)N2C1=O
composite z-score [1]: 0.89
composite z-score [2]: 0.419
composite z-score [3]: -0.0164
composite z-score [4]: 0.372
composite z-score [5]: 0.529
composite z-score [6]: 2.07
composite z-score [7]: 0.739
z-score [8]: -0.309 (inactive)
composite z-score [9]: 1.69
composite z-score [10]: 0.242
composite z-score [11]: 0.665
z-score [12]: -0.706 (inactive)
z-score [13]: -2.62 (inactive)
z-score [14]: -0.207 (inactive)
composite z-score [15]: 2.7
z-score [16]: 2.4 (inactive)
composite z-score [17]: 0.739
composite z-score [18]: 0.387
composite z-score [19]: 0.526
composite z-score [20]: 0.162

CC(C)C(=C=CC[C@@H](O)c1ccc(CO)o1)CCO
composite z-score [1]: -0.416
composite z-score [2]: 0.443
composite z-score [3]: 0.007
composite z-score [4]: 0.768
composite z-score [5]: -0.298
composite z-score [6]: 0.632
composite z-score [7]: 1.19
z-score [8]: 0.136 (inactive)
composite z-score [9]: -0.304
composite z-score [10]: 0.065
composite z-score [11]: 0.821
z-score [12]: 1.15 (inactive)
z-score [13]: -1.09 (inactive)
z-score [14]: -0.24 (inactive)
composite z-score [15]: 1.28
z-score [16]: 1.17 (inactive)
composite z-score [17]: -0.237
composite z-score [18]: 0.852
composite z-score [19]: 0.116
composite z-score [20]: -0.191

Cc1ccc(N2C(=O)c3ccccc3[C@](C)(C(=O)NCC(F)(F)F)[C@@H]2c2ccc(CO)cc2)nc1
composite z-score [1]: 1.36
composite z-score [2]: -0.769
composite z-score [3]: -0.128
composite z-score [4]: -1.14
composite z-score [5]: -1.22
composite z-score [6]: 1.64
composite z-score [7]: 0.0042
z-score [8]: 0.0677 (inactive)
composite z-score [9]: -0.413
composite z-score [10]: -0.0423
composite z-score [11]: -0.973
z-score [12]: -0.625 (inactive)
z-score [13]: -0.972 (inactive)
z-score [14]: -0.286 (inactive)
composite z-score [15]: -0.916
z-score [16]: 1.1 (inactive)
composite z-score [17]: -0.0741
composite z-score [18]: -1.81
composite z-score [19]: -2.16
composite z-score [20]: -0.352

C=CCC(OC(C)=O)[C@@H]1[C@@H](N(Cc2cccc3ccccc23)C(=O)Cc2ccc(OC)cc2)c2cc(OCCCO)ccc2N1C(=O)Cc1ccc(OC)cc1 (stereo not given in full)
composite z-score [1]: 0.163
composite z-score [2]: 0.045
composite z-score [3]: -0.0396
composite z-score [4]: -0.236
composite z-score [5]: -0.111
composite z-score [6]: -0.0173
composite z-score [7]: -0.832
z-score [8]: -0.781 (inactive)
composite z-score [9]: -0.0127
composite z-score [10]: -0.113
composite z-score [11]: -0.59
z-score [12]: 0.395 (inactive)
z-score [13]: -1.38 (inactive)
z-score [14]: -0.275 (inactive)
composite z-score [15]: 0.0872
z-score [16]: 2.21 (inactive)
composite z-score [17]: -0.0691
composite z-score [18]: -0.318
composite z-score [19]: -0.89
composite z-score [20]: -0.166

CC(CO)N1C(=O)[C@@H]2C3C(=O)OCCC/C=C\[C@H]3OC23C=CCN(Cc2ccccc2)C(=O)[C@@H]13 (stereo not given in full)
composite z-score [1]: 0.418
composite z-score [2]: -0.338
composite z-score [3]: -0.143
composite z-score [4]: -0.486
composite z-score [5]: -0.847
composite z-score [6]: -0.512
composite z-score [7]: 0.18
z-score [8]: 0.227 (inactive)
composite z-score [9]: -0.0745
composite z-score [10]: -0.0239
composite z-score [11]: 0.432
z-score [12]: -0.537 (inactive)
z-score [13]: -2.16 (inactive)
z-score [14]: -0.875 (inactive)
composite z-score [15]: -0.0166
z-score [16]: 2.31 (inactive)
composite z-score [17]: -0.16
composite z-score [18]: -0.545
composite z-score [19]: -0.505
composite z-score [20]: -0.186
